GDH-TPI counter-1: GDH-TPI coupling enzyme inhibitors, primary screen, artefact control for M. tuberculosis FBA inhibitor project, biochemical, absorbance, full deck; GDH-TPI coupled enzyme counterscreen, NADH absorbance; inhibition, % at 4.8 µM; 360,000 tested, 1.2% active; in the data active = inhibition above about 30%
Anthrax LF prot: Bacillus anthracis LF protease inhibitors, primary screen, biochemical, multiplex microsphere, MLPCN library | multiplex microsphere protease cleavage assay | Lethal factor (Bacillus anthracis), P15917 | 360,000 tested, 0.12% active | AID 588501, 2011 | inhibition, % at 10 µM; in the data active = inhibition above about 30%; inconclusive = no clear call, values can overlap the other calls
Target sequence (P15917 whole entry, looked up): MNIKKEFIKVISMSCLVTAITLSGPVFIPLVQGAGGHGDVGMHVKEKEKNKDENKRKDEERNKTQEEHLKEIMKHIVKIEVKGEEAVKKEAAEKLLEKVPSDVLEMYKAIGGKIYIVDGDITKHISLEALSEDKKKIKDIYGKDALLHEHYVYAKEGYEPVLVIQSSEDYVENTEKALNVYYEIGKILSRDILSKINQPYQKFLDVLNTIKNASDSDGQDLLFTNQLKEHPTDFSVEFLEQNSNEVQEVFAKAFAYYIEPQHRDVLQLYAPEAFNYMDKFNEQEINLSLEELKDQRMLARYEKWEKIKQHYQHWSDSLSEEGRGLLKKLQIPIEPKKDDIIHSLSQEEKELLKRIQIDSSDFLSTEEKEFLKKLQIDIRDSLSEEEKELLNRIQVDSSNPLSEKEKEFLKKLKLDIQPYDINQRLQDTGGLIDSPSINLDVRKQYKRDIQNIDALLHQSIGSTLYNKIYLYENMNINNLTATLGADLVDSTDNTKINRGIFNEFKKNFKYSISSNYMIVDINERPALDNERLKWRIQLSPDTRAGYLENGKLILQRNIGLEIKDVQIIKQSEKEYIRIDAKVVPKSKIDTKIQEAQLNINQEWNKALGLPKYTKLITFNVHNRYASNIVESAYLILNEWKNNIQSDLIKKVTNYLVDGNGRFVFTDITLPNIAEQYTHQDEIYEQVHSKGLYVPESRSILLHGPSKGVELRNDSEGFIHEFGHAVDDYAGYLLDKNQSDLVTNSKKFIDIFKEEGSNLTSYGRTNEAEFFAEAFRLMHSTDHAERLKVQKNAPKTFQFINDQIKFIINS
Mtb FBA inh: Mtb FBA enzyme inhibitors, primary screen, biochemical, fluorescence, strain H37Rv; inhibition, % at 1 µM; purified M. tuberculosis FBA, fluorescence read-out; 360,000 tested, 2.3% active; Fructose-bisphosphate aldolase (Mycobacterium tuberculosis (strain ATCC 25618 / H37Rv)), …; AID 588726, 2011
BoNT-F LC inh: BoNT/F light chain protease inhibitors, primary screen, biochemical, flow cytometry, MLPCN library; Botulinum neurotoxin type F light chain protease (Clostridium botulinum); Multiplex microsphere protease cleavage assay; inhibition, % at 10 µM; 360,000 tested, 0.22% active; in the data active = inhibition above about 35%, passing the limit was not always enough; inconclusive = no clear call, values can overlap the other calls
BoNT A protease: BoNT/A light chain protease inhibitors, primary screen, biochemical, flow cytometry, MLPCN library | Botulinum neurotoxin type A light chain protease (Clostridium botulinum A str. ATCC 3502) | multiplex microsphere protease substrate cleavage | inhibition, % at 10 µM | 360,000 tested, 0.17% active; in the data active = inhibition above about 30%; inconclusive = no clear call, values can overlap the other calls
Bead autofluor: counter-screen for toxin protease inhibitors: compound fluorescence; compound autofluorescence counterscreen, microsphere flow cytometry; hits give high values; fluorescence intensity (test concentration not listed); 360,000 tested, 3.1% active; AID 624483; in the data active = fluorescence intensity above about 16000; inconclusive = no clear call, values can overlap the other calls
Mtb FBA confirm: M. tuberculosis aldolase blockers, biochemical, fluorescence, strain H37Rv, confirmation | shares compounds with Mtb FBA inh | purified M. tuberculosis FBA, fluorescence read-out | inhibition, % at 1 µM | 5,600 tested, 78% active
GDH-TPI counter-2: GDH-TPI coupling enzyme inhibitors, artefact control for M. tuberculosis FBA inhibitor project, biochemical, fluorescence, high throughput | shares compounds with Mtb FBA inh | GDH-TPI coupled enzyme counterscreen | inhibition, % at 1 µM | 5,600 tested, 81% active; in the data active = inhibition above about 10%
Large screens that a line does not name were inactive (follow-up assays come after a bar, where shown). Most compounds without a hit are left out; they make up all but 6.7% or so of the library. Cut-off read from the data, not from the text of the source, unless noted: active = inhibition above about 27%; inactive = the rest.

O=C1c2nc3ccccn3c2C(=O)N1Cc1ccccc1	none
COc1ccc(-c2noc(N3CCC(C(=O)Nc4cc(OC)ccc4OC)CC3)n2)cc1	none
CC(C)c1ccc(NC(=S)Nc2cccc3ccccc23)cc1	Mtb FBA inh 30 | Mtb FBA confirm 68 | GDH-TPI counter-2 55
CC(C)c1ccc(N=C2N=C(N)c3ccccc32)cc1	none
CC(CNS(=O)(=O)c1ccccc1)Sc1ncccn1 (stereo unspecified)	none
COc1ccc(NC(=O)NNC(=O)c2ccc3ccccc3c2O)cc1OC	Mtb FBA inh 36 | GDH-TPI counter-2 active
CCc1cc(=O)oc2cc(C)cc(OC(C)C(=O)NCCCn3ccnc3)c12 (stereo unspecified)	Mtb FBA inh 54 | Mtb FBA confirm inactive | GDH-TPI counter-2 inactive
CC1CCN(C(=O)COC(=O)c2ccc(Cl)nc2)CC1	none
FC(F)(F)c1nc2nc(Cl)c(Cl)nc2[nH]1	none
Cc1oc(/N=C/c2ccc(O)cc2O)c(C#N)c1C	Mtb FBA inh 71 | Mtb FBA confirm active | GDH-TPI counter-2 active
COc1cccc(OC)c1C(=O)NC(=S)Nc1ccc2oc(=O)ccc2c1	none
Cc1c(OCC(=O)NCc2ccccn2)ccc2c(-c3ccccc3)cc(=O)oc12	none
CCc1cc(=O)oc2cc(C)cc(OC(C)C(=O)NC3CC(C)(C)NC(C)(C)C3)c12 (stereo unspecified)	Mtb FBA inh 72 | Mtb FBA confirm 49 | GDH-TPI counter-2 42
CC1CCN(C(=O)COC(=O)c2ccc(N3CCCC3=O)cc2)CC1	Anthrax LF prot inconclusive, Bead autofluor inconclusive
CN(Cc1cc2ccccc2[nH]c1=O)S(=O)(=O)c1ccccc1	none
O=C1CCCN1CCCNc1nc2c(S(=O)(=O)c3ccccc3)nnn2c2ccc(Cl)cc12	Mtb FBA inh 41 | Mtb FBA confirm inactive | GDH-TPI counter-2 inactive
Nc1nncn1C(=O)c1cccs1	none
Cc1cc(=O)oc2cc(OCC3CC(c4ccccc4)=NO3)ccc12 (stereo unspecified)	none
COc1ccccc1NC(=O)N1CCOCC1	BoNT-F LC inh inconclusive
Clc1cccc(N2CCN(Cc3ccc(Br)o3)CC2)c1	none
CC1CCCN(S(=O)(=O)c2ccc3c(c2)c(=O)nc2ccccn23)C1 (stereo unspecified)	Mtb FBA inh 66 | Mtb FBA confirm 89 | GDH-TPI counter-2 65
COc1ccc2oc(C(=O)OCC(=O)N3CCN(C(C)=O)CC3)c(C)c2c1	Mtb FBA inh 43 | Mtb FBA confirm 59 | GDH-TPI counter-2 42
CCC(C)NS(=O)(=O)c1ccc(OCC(=O)NCC2CCCO2)cc1 (stereo unspecified)	none
C=CCNC(=O)CSc1ncc2c(n1)-c1c(csc1SC)CC2	Mtb FBA inh 99 (no result: Anthrax LF prot, BoNT-F LC inh, BoNT A protease, Bead autofluor) | Mtb FBA confirm 82 | GDH-TPI counter-2 59
CCOC(=O)c1ccccc1NC(=O)c1cncc(Br)c1	none
COc1ccc(CCn2c(N)c(C(=O)NCc3ccco3)c3nc4ccccc4nc32)cc1	Mtb FBA inh 85.0 | Mtb FBA confirm active | GDH-TPI counter-2 197.8
COc1ccc(CNC(=O)C2CCN(S(=O)(=O)N3CC(C)CC(C)C3)CC2)cc1 (stereo unspecified)	none
Cc1cc(N2CCN(C)CC2)nc2ccc(NC(=O)CCC(=O)NCCC(C)C)cc12	Mtb FBA inh 33.3 | Mtb FBA confirm inactive | GDH-TPI counter-2 inactive
CN(C)CCCn1c2c3ccccc3ccc2c2oc(=O)c3ccccc3c21	Mtb FBA inh 27.0 | Mtb FBA confirm active | GDH-TPI counter-2 active
CS(=O)(=O)N1CCN(C(=O)c2ccncc2)CC1	none
CN1C(=O)N(CN2CCCCC2)C2C1N(C)C(=O)N2CN1CCCCC1 (stereo unspecified)	none
CCCCN(CC)CCCNC(=O)c1cc2cc3ccc(C)cc3nc2o1	GDH-TPI counter-1 35, Mtb FBA inh 95 | Mtb FBA confirm 78 | GDH-TPI counter-2 70
COc1ccc(-n2c(N)c(C(=O)NCc3ccco3)c3nc4ccccc4nc32)c(OC)c1	Mtb FBA inh 59.6 | Mtb FBA confirm inactive | GDH-TPI counter-2 inactive
COc1ccc(-c2nnn(CC(=O)N(Cc3cccs3)C(C)C(=O)NCCC(C)C)n2)cc1OC (stereo unspecified)	none
CN(C)c1nc(-c2cccs2)cc(C(F)(F)F)c1C#N	Mtb FBA inh 35 (no result: Anthrax LF prot, BoNT-F LC inh, BoNT A protease, Bead autofluor) | Mtb FBA confirm inactive | GDH-TPI counter-2 inactive
CC1=Nc2ccc(C)c3nc(C)cc(c23)N1c1ccc(C)cc1	Mtb FBA inh 30 | Mtb FBA confirm 60 | GDH-TPI counter-2 38
CSCCC(NC(=O)OCc1ccccc1)NC(=O)OCc1ccccc1	none (no result: GDH-TPI counter-1)
C=CCC(=O)N1CCCC(CCC(=O)NCc2ccccc2F)C1 (stereo unspecified)	Mtb FBA inh 33.4 | Mtb FBA confirm 46.4 | GDH-TPI counter-2 46.5
O=C(CN1C(=O)C2C3C=CC(C3)C2C1=O)Nc1ccc2nccnc2c1 (stereo unspecified)	Mtb FBA inh 27 | Mtb FBA confirm active | GDH-TPI counter-2 active
O=C(NNC(=O)C1C2C=CC(C2)C1C(=O)O)c1cc(Cl)ccc1O (stereo unspecified)	Mtb FBA inh 65 | Mtb FBA confirm 59 | GDH-TPI counter-2 55
Cc1cc(OCC(=O)NCCCN2CCCC2=O)c2c(C)cc(=O)oc2c1	Mtb FBA inh 103 | Mtb FBA confirm inactive | GDH-TPI counter-2 inactive
Cc1coc2c1c(C)cc1oc(=O)c(CC(=O)NCC(=O)NCC(=O)O)c(C)c12	Mtb FBA inh 93 | Mtb FBA confirm active | GDH-TPI counter-2 active
CN1C(=O)c2ccccc2N(C)C1c1ccc(F)cc1 (stereo unspecified)	Mtb FBA inh 54 | Mtb FBA confirm 40 | GDH-TPI counter-2 35
COc1ccc(C(=O)Nc2nnc([C@@H]3C[C@H](O)[C@@H](CO)O3)s2)cc1	none
O=C(CN1C(=O)/C(=C\c2ccccc2Br)Oc2ccccc21)NCCCN1CCOCC1	Mtb FBA inh 41.0 | Mtb FBA confirm 58.2 | GDH-TPI counter-2 53.4
Cc1cc(F)ccc1S(=O)(=O)N(C(=O)c1ccncc1)c1ccc(OC(=O)c2ccncc2)cc1	none
N=C1C(c2nc3ccccc3[nH]2)=C(O)CN1c1ccc(F)cc1	none
CC(=O)Nc1ccc(S(=O)(=O)Nc2cccc(-c3csc(C)n3)c2)cc1	none
O=C(NCc1ccco1)C1CCN(c2ccc(N3CCOCC3)nn2)CC1	Mtb FBA inh 27 | Mtb FBA confirm inactive | GDH-TPI counter-2 inactive
Cc1ccc2nc(-c3ccc(NC(=O)CN4C(=O)c5ccccc5C4=O)cc3)sc2c1	Mtb FBA inh 34 | Mtb FBA confirm inactive | GDH-TPI counter-2 inactive
COc1ccc(/C=N/NC(=O)CCn2nc(C)cc2C)cc1	none
